This passage reports growth inhibition, inhibition and outcome results from PubChem BioAssay.

Each structure is given as a SMILES string. A number with no mark means an inactive call. For some of these results: Potency and affinity values are given separately. Calls of active or inactive are those of the source. Unless noted, how the calls were made is not given here.

Assay [1] can be described thus: antimalarial activity against Dd2 strain (AID 2302;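 active means growth inhibition above 50% at the single 2 µM test dose, taken to imply half-maximal potency below 2 µM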;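 further: 0% = DMSO untreated growth and 100% = chloroquine plus artemisinin killed control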). Conditions: P. falciparum Dd2 in RBCs, LDH growth readout, 72 h; at 2 µM; active compounds read high.
Assay [2] is described as follows: human hepatoma cell viability loss – ATP luminescence, cytotoxicity control for P. falciparum antimalarial project, primary screen (AID 2303;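 active means inhibition above 50%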;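 further: 0% = DMSO wells and 100% = digitonin-killed cells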). The following applies: HepG2 viability, 24-48 h, at 10 µM, active compounds read high.
The target in assay [3] is L-lactate dehydrogenase (Plasmodium falciparum (isolate CDC / Honduras)) (UniProt Q27743). Put plainly: PfLDH activity inhibition – cell lysate, 3D7 strain, counter-screen for P. falciparum growth inhibition project (AID 2304).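 Further: 0% = vehicle and 100% = reference inhibitor.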 The following applies: P. falciparum 3D7 crude extract, LDH APAD/NBT absorbance; at 2 µM; active compounds read high.
Assay [4] in a line: inhibition of 3D7 malaria parasite growth – strain 3D7 (AID 2306).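 Further: 0% = DMSO wells and 100% = chloroquine plus artemisinin control wells.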 Conditions: P. falciparum 3D7 erythrocytic growth, LDH absorbance, 72 h; at 2 µM; active compounds read high.
Assay [5] has as its target Calcium-dependent protein kinase 1 (Plasmodium falciparum (isolate 3D7)) (UniProt P62344). Put plainly: PfCDPK1 kinase inhibitors, biochemical, TCAMS library (AID 1159585; cut-off not given, nearly all actives have IC50 up to about 0.98 µM;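 further: inhibitors leave more ATP so luminescence rises with inhibition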). Conditions: recombinant PfCDPK1, Kinase-Glo ATP depletion luminescence.
Assay [6] addresses Plasmodium falciparum protein kinase 6 (PK6, PF3D7_1337100) (UniProt Q8IDW1). The assay can be described thus: PfPK6 kinase inhibitors, biochemical, TCAMS library (AID 1159586). The following applies: recombinant PfPK6, Kinase-Glo ATP depletion luminescence.
Assay [7] concerns the target Protein kinase 7 (PK7), Plasmodium falciparum 3D7 (PF3D7_0213400) (UniProt Q7YTF7). Put plainly: inhibition of Plasmodium PK7 catalytic activity – biochemical, TCAMS antimalarial set, Kinase-Glo luminescence (AID 1159587). The following applies: recombinant PfPK7, Kinase-Glo ATP depletion luminescence.
The target in assay [8] is Calcium-dependent protein kinase 4 (Plasmodium falciparum (isolate 3D7)) (UniProt Q8IBS5). Put plainly: PfCDPK4 kinase inhibitors, biochemical, TCAMS library (AID 1159588; cut-off not given, nearly all actives have IC50 up to about 0.91 µM). Conditions: recombinant PfCDPK4, Kinase-Glo ATP depletion luminescence.
Chain of Calcium-dependent protein kinase 4 (Plasmodium falciparum (isolate 3D7)) (Q8IBS5 whole entry, looked up): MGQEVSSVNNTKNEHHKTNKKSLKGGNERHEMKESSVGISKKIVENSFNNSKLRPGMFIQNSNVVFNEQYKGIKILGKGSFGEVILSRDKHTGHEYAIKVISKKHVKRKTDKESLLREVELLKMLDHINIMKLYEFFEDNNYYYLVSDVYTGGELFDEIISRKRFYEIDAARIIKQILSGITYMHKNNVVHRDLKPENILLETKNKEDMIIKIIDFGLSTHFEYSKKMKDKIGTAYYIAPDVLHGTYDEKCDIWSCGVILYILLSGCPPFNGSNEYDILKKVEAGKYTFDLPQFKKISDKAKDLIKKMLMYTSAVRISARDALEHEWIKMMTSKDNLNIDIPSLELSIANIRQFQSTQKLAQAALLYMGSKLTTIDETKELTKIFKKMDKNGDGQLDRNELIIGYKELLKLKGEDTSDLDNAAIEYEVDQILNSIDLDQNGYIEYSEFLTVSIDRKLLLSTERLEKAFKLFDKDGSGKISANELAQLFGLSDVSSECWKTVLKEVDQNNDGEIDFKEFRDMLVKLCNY

Chain of Protein kinase 7 (PK7), Plasmodium falciparum 3D7 (PF3D7_0213400) (Q7YTF7 1-343): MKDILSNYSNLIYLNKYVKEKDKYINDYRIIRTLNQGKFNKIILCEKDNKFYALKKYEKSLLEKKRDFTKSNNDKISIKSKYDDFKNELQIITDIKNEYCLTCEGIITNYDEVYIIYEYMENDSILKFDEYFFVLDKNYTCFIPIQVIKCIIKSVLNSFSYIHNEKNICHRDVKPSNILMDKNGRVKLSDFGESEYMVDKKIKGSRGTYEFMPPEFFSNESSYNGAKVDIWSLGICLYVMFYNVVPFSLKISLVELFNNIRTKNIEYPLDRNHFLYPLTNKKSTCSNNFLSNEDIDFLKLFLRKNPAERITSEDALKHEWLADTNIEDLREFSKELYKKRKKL
Chain of Calcium-dependent protein kinase 1 (Plasmodium falciparum (isolate 3D7)) (P62344 whole entry, looked up): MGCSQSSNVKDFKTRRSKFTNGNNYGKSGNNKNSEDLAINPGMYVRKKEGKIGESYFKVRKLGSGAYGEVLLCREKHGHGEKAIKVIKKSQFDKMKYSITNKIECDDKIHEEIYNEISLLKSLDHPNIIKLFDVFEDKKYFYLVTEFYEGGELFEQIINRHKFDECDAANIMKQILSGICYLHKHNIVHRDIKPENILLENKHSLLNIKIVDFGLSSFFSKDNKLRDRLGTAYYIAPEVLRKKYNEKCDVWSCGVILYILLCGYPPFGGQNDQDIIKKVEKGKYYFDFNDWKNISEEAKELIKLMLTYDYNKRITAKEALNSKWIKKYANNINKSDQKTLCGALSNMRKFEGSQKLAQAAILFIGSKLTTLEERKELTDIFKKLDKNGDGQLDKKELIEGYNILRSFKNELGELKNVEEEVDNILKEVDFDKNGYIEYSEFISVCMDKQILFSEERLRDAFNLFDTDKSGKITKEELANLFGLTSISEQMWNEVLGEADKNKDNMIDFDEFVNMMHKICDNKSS
Chain of Plasmodium falciparum protein kinase 6 (PK6, PF3D7_1337100) (Q8IDW1 1-305): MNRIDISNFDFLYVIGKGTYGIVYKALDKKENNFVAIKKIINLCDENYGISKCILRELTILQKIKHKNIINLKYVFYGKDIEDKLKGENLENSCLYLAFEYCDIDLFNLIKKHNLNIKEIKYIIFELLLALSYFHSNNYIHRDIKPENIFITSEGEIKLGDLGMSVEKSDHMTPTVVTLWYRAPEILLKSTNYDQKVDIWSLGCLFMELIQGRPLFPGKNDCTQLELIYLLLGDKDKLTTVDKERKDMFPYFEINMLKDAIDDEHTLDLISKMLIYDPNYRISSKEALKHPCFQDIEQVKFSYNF
Chain of L-lactate dehydrogenase (Plasmodium falciparum (isolate CDC / Honduras)) (Q27743 whole entry, looked up): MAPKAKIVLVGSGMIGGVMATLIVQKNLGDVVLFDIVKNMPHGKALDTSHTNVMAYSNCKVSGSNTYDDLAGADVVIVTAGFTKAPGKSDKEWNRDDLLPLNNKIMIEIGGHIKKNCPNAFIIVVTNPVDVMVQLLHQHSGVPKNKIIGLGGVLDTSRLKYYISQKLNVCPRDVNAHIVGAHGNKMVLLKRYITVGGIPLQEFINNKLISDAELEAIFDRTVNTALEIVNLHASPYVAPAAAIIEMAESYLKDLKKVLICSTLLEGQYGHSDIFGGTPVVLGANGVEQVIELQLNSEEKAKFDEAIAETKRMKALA

`COc1ccc(N2CCN(CCCCNC(=O)c3ccc(NC(=O)c4cccc(Cl)c4)cc3)CC2)c(OC)c1`: the growth inhibition is 33% in assay [1] and 101% (active) in assay [4]. The inhibition in assay [2] was 18%; in assay [3], 0%. The result in assay [5], in assay [6], in assay [7] and in assay [8] was inactive.

On to `CN1CCN=C1c1ccc(NC(=O)Nc2ccc(C3=NCCN3C)cc2)cc1`, for which the growth inhibition in assay [1] is 69% (active); in assay [4], 85% (active). Further, the results for the inhibition in assay [2] and in assay [3] were 7% and -1%, respectively. The result in assay [5], in assay [6], in assay [7] and in assay [8] was inactive.

Take `Cc1c(C(=O)N2CCc3cc4nccc(N5CCN6CCC[C@H]6C5)c4cc32)cnn1-c1ccc(C#N)cc1`: the results for the growth inhibition in assay [1] and in assay [4] were 27% and 90% (active), respectively. The results for the inhibition in assay [2] and in assay [3] were 0% and -3%, respectively. The outcome in assay [5], in assay [6], in assay [7] and in assay [8] was inactive.

With `CN(C)Cc1ccc(-c2ccc3c(Nc4ccc(Oc5ccccc5)cc4)ccnc3c2)o1`, the growth inhibition in assay [1] was 100% (active); in assay [4], 101% (active). Also, the results for the inhibition in assay [2] and in assay [3] were 10% and 2%, respectively. Also, the result in assay [5], in assay [6], in assay [7] and in assay [8] was inactive.

Regarding `CCCNCc1ccc(-c2ccc(CN(Cc3ccc4c(c3)OCO4)C(=O)Cc3cccnc3)cc2)nc1`, the growth inhibition is 53% (active) in assay [1] and 94% (active) in assay [4]. For the same molecule, the inhibition in assay [2] was 16%; in assay [3], 5%. In addition, the outcome in assay [5], in assay [6], in assay [7] and in assay [8] was inactive.

`COCCNCc1ccc(-c2ccc3c(Nc4ccc(Cl)cc4F)ccnc3c2)o1`: the growth inhibition in assay [1] and in assay [4] was 100% (active) in each case. The values for the inhibition in assay [2] and in assay [3] were 15% and -2%, respectively. In addition, the outcome in assay [5], in assay [6], in assay [7] and in assay [8] was inactive.

With `CN1CCC(N(Cc2ccc(-c3cnc(NCc4ccccc4)nc3)cc2)S(=O)(=O)c2ccccc2)CC1`, the growth inhibition in assay [1] was 10%; in assay [4] it was 102% (active). Besides, the inhibition in assay [2] is 48%; in assay [3], 1%. Besides, the result in assay [5], in assay [6], in assay [7] and in assay [8] was inactive.

For the molecule `COc1ccc(S(=O)(=O)N2CCC(NS(=O)(=O)c3ccc(F)cc3)CC2)cc1`, the growth inhibition in assay [1] was -3%; in assay [4] it was 80% (active). Moreover, the inhibition in assay [2] was 3%; in assay [3], 0%. Moreover, the result in assay [5], in assay [6], in assay [7] and in assay [8] was inactive.

As for `CCc1ccnc2c(N3CCCC3=O)cc(C(=O)N[C@@H](Cc3ccccc3)[C@H](O)CNC3CCOCC3)cc12`, the growth inhibition in assay [1] was 98% (active); in assay [4] it was 99% (active). Further, the inhibition is 2% in assay [2] and 4% in assay [3]. The outcome in assay [5], in assay [6], in assay [7] and in assay [8] was inactive.

On to `C=Cc1sc(CNCCCNc2cc(=O)c3ccccc3[nH]2)c(C)c1Br`, for which the results for the growth inhibition in assay [1] and in assay [4] were 35% and 94% (active), respectively. Moreover, the values for the inhibition in assay [2] and in assay [3] were -5% and -6%, respectively. In addition, the result in assay [5], in assay [6], in assay [7] and in assay [8] was inactive.

In the case of `Oc1c(C(Nc2nc3ccccc3s2)c2ccc(OC(F)F)cc2)ccc2cccnc12` (stereo not given), the values for the growth inhibition in assay [1] and in assay [4] were 85% (active) and 92% (active), respectively. Further, the inhibition is 62% (active) in assay [2] and 4% in assay [3]. In addition, the result in assay [5], in assay [6], in assay [7] and in assay [8] was inactive.

Regarding `CCN(CCCN1CCCCC1)c1cc(C)nc(Nc2ccc(C)cc2Br)n1`, the growth inhibition in assay [1] is 27%; in assay [4], 95% (active). For the same molecule, the inhibition in assay [2] was 49%; in assay [3] it was 3%. For the same molecule, the result in assay [5], in assay [6], in assay [7] and in assay [8] was inactive.

As for `Cc1ccc(CCOCCCCCNCC(O)c2cc(Cl)c(N)c(Cl)c2)cc1` (stereo not given), the results for the growth inhibition in assay [1] and in assay [4] were 98% (active) and 99% (active), respectively. In addition, the figures for the inhibition in assay [2] and in assay [3] were 10% and -1%, respectively. Further, the result in assay [5], in assay [6], in assay [7] and in assay [8] was inactive.

As for `O=S(=O)(c1cc(Cl)c(Cl)cc1Cl)N1CCCCC(c2ccc(C(F)(F)F)cc2)=N1`, the growth inhibition in assay [1] was 99% (active); in assay [4] it was 98% (active). Further, the values for the inhibition in assay [2] and in assay [3] were 9% and -1%, respectively. For the same molecule, the outcome in assay [5], in assay [6], in assay [7] and in assay [8] was inactive.

With `CCCCOc1cc2c(cc1OCC)C(C=Cc1ccc(Cl)cc1Cl)=NCC2`, the growth inhibition is 95% (active) in assay [1] and 97% (active) in assay [4]. Also, the inhibition in assay [2] was -2%; in assay [3], -1%. Moreover, the outcome in assay [5], in assay [6], in assay [7] and in assay [8] was inactive.

Take `COc1cc(C(=O)NCCCN2CCN(c3cccc(Cl)c3)CC2)ccc1-c1cc2cc(Cl)c(Cl)cc2[nH]1`: the growth inhibition in assay [1] was 86% (active); in assay [4], 100% (active). Further, the inhibition in assay [2] is 35%; in assay [3], 0%. Moreover, the outcome in assay [5], in assay [6], in assay [7] and in assay [8] was inactive.

Regarding `CC=CC(=O)N1CCN(c2nccc(-c3ccc(C(C)(C)C)cc3)n2)CC1`, the growth inhibition was 70% (active) in assay [1] and 95% (active) in assay [4]. Moreover, the inhibition was 20% in assay [2] and 0% in assay [3]. In addition, the result in assay [5], in assay [6], in assay [7] and in assay [8] was inactive.

With `COc1ccc(OC)c(NC(=O)c2c(-c3c(F)cccc3Cl)noc2C)c1`, the growth inhibition is 25% in assay [1] and 94% (active) in assay [4]. The inhibition in assay [2] and in assay [3] was -1% each time. Besides, the result in assay [5], in assay [6], in assay [7] and in assay [8] was inactive.

As for `NC(=O)c1cccc(C(=O)Nc2cccc(-c3cccc(-c4nc5ccccc5[nH]4)c3)c2)c1`, the values for the growth inhibition in assay [1] and in assay [4] were 78% (active) and 100% (active), respectively. In addition, the inhibition in assay [2] is 32%; in assay [3], 2%. Moreover, the result in assay [5], in assay [6], in assay [7] and in assay [8] was inactive.

In the case of `CC(=O)Oc1cc(C(=O)Nc2ccc(Cl)cc2)cc2ccccc12`, the growth inhibition in assay [1] is 47%; in assay [4], 88% (active). Moreover, the inhibition in assay [2] is 16%; in assay [3], -3%. Besides, the result in assay [5], in assay [6], in assay [7] and in assay [8] was inactive.
